{"source": "PubChem BioAssay (Tox21)", "note": "Results filed as inconclusive are left out. The source made the active and inactive calls. Calls come from the whole dose curve. % is set by controls: 0 for no effect and ±100 for the full control effect; potency is the fitted concentration of half-maximal effect."}
{"experiment": "p53 small molecule agonists, cell-based qHTS assay with rat liver microsomes: qHTS cell viability counter screen (AID 1963580); note: nearly all actives have a fitted effect of over 45% in size", "conditions": "p53RE-bla HCT-116 + rat microsomes, ATP viability, 16 h; series mostly up to 66 µM; activity change, negative = cytotoxicity: at the top concentration", "description": "National Center for Advancing Translational Sciences [NCATS]\nDivision of Preclinical Innovation [DPI]\nU.S. Environmental Protection Agency [EPA]\nNational Institutes of Environmental Health Sciences [NIEHS]\nNational Toxicology Program [NTP]\nU.S. Food and Drug Administration [FDA]\np53, a tumor suppressor protein, is activated following cellular insult, including DNA damage and other cellular stresses. The activation of p53 regulates cell fate by inducing DNA repair, cell cycle arrest, apoptosis, or cellular senescence. The activation of p53, therefore, is a good indicator of DNA damage and other cellular stresses. The CellSensor p53RE-bla HCT-116 cell line contains a stably integrated beta-lactamase reporter gene under control of the p53 response elements. The activation of the reporter gene under culture conditions can be detected by fluorescence intensity. This cell line was used to screen the Tox21 10K compound library in the condition of presence of rat liver microsomes and to identify agonists that activate the p53 signaling pathway after in vitro metabolic activation (Ooka et al., Archive of Toxicology 96:1975-1987, 2022). The cytotoxicity of the Tox21 compound library against the p53 RE-bla HCT-116 cell line was tested in parallel by measuring the intra cellular ATP content in the same wells.\nTox21 Assay Protocol Summary:\nThe p53RE-bla cells were dispensed at 4,000cells/3ul/well in 1536-well black-clear bottom plates. After the assay plates were incubated at 37 C, 5% CO2 incubator for 5 hours, 23 nL of compounds dissolved in DMSO, positive controls or DMSO only was transferred to the assay plate. Following compound addition, 3 uL of rat liver microsomes (Molecular Toxicology, Boone, NC) at final concentration of 0.5 mg/mL and 1uL of B-Nicotinamide adenine dinucleotide 2'-phosphate (NADPH) at final concentration of 0.5 mg/mL were transferred to the assay plate. The plates were incubated at 37 C for 16 hours. 1 uL of LiveBLAzer detection mixture was added to each well and the plates were incubated at room temperature in the dark for 2 h. Fluorescence intensity at 460 and 530 nm emission and 405 nm excitation were measured by an Envision plate reader. For cell viability readout that measures cytotoxicity, 4 ul/well of CellTiter-Glo reagent was added into the assay plates using a Flying Reagent Dispenser. After 30 min incubation at room temperature, the luminescence intensity in the plates was measured using a ViewLux plate reader."}
{"smiles": "CCCCOC(=O)CCS", "activity change, negative = cytotoxicity": "3.38% (inactive)"}
{"smiles": "Cc1ccc(CO)cc1", "activity change, negative = cytotoxicity": "1.38% (inactive)"}
{"smiles": "CCN(CC)c1ccc(C(=O)c2ccccc2C(=O)O)c(O)c1", "Potency": "inactive"}
{"smiles": "C=CCCCCCCCCCCCC", "activity change, negative = cytotoxicity": "-0.0857% (inactive)"}
{"smiles": "CC/C=C\\CCOC(=O)CCCCC", "activity change, negative = cytotoxicity": "-2.78% (inactive)"}
{"smiles": "CC(=O)OCCCc1ccccc1", "activity change, negative = cytotoxicity": "0.932% (inactive)"}
{"smiles": "CC1CCC(C(C)(C)S)C(=O)C1", "note": "(stereo not given)", "activity change, negative = cytotoxicity": "0.752% (inactive)"}
{"smiles": "C=CCCC(=O)/C=C/C1C(C)=CCCC1(C)C", "note": "(stereo not given)", "activity change, negative = cytotoxicity": "4.23% (inactive)"}
{"smiles": "C=C(C)C(=O)OCCOP(=O)(O)O", "activity change, negative = cytotoxicity": "21.2% (inactive)"}
{"smiles": "CCn1cc(C(=O)O)c(=O)c2cc3c(cc21)OCO3", "Potency": "inactive"}
{"smiles": "C=C(C)C(=O)OCCCCCCCCCCCCC", "activity change, negative = cytotoxicity": "-3.79% (inactive)"}
{"smiles": "C[N+](C)(CCOc1ccccc1)Cc1cccs1", "activity change, negative = cytotoxicity": "-2.31% [at 30.3 µM] (inactive)"}
{"smiles": "COC(=O)c1ccc2cc(C(=O)OC)ccc2c1", "activity change, negative = cytotoxicity": "-1.51% [at 13.5 µM] (inactive)"}
{"smiles": "CC(C)N=C(N)/N=C(\\N)Nc1ccc(Cl)cc1", "activity change, negative = cytotoxicity": "-4.59% [at 30.3 µM] (inactive)"}
{"smiles": "CC1(C)[C@@H]2CC[C@@]1(C)[C@H](O)C2", "activity change, negative = cytotoxicity": "19.8% (inactive)"}
{"smiles": "[Cl][In]([Cl])[Cl]", "Potency": "inactive"}
{"smiles": "CC(C)CC(O)CC(C)C", "activity change, negative = cytotoxicity": "-6.19% (inactive)"}
{"smiles": "CC(C)c1cccc(C(C)C)c1N", "activity change, negative = cytotoxicity": "-14.2% (inactive)"}
{"smiles": "CCOC(=O)c1ccc(OCCN2C[C@H](O)[C@@H](O)[C@H](O)[C@H]2CO)cc1", "activity change, negative = cytotoxicity": "-4.02% [at 30.3 µM] (inactive)"}
{"smiles": "COc1cc(/C=C/C(=O)O[C@H]2CC[C@]34C[C@]35CC[C@]3(C)[C@@H]([C@H](C)CCC=C(C)C)CC[C@@]3(C)[C@@H]5CC[C@H]4C2(C)C)ccc1O", "activity change, negative = cytotoxicity": "-0.139% [at 30.3 µM] (inactive)"}
{"smiles": "CC(C)OCCO", "activity change, negative = cytotoxicity": "0.0028% (inactive)"}
{"smiles": "C=Cc1ccccn1", "activity change, negative = cytotoxicity": "2.22% (inactive)"}
{"smiles": "N=c1nc(N2CCCCC2)cc(N)n1O", "activity change, negative = cytotoxicity": "-2.11% [at 30.3 µM] (inactive)"}
{"smiles": "OC[C@H]1O[C@@H](O[C@H]2[C@H](O)[C@@H](O)[C@H](O)O[C@@H]2CO)[C@H](O)[C@@H](O)[C@H]1O", "activity change, negative = cytotoxicity": "17% (inactive)"}
{"smiles": "CC1=NN(c2ccc(S(=O)(=O)O)cc2)C(=O)C1", "activity change, negative = cytotoxicity": "16.1% (inactive)"}
{"smiles": "CC1(C)O[C@H]2CC(=O)OC[C@]23[C@H]2CC[C@@]4(C)[C@H](c5ccoc5)OC(=O)[C@H]5O[C@]54[C@]2(C)C(=O)C[C@@H]13", "activity change, negative = cytotoxicity": "0.331% [at 30.3 µM] (inactive)"}
{"smiles": "O=C(Cl)c1ccc(C(=O)Cl)cc1", "Potency": "inactive"}
{"smiles": "CC(=O)OCc1ccccc1", "Potency": "inactive"}
{"smiles": "O=S(=O)(O)c1ccccc1", "Potency": "inactive"}
{"smiles": "CN1N=C(C(N)=O)CCC1=O", "activity change, negative = cytotoxicity": "-0.581% [at 30.3 µM] (inactive)"}
{"smiles": "NC(=Nc1ccccc1)Nc1ccccc1", "activity change, negative = cytotoxicity": "1.7% [at 30.3 µM] (inactive)"}
{"smiles": "Cc1ccc(S(N)(=O)=O)cc1", "Potency": "inactive"}
{"smiles": "N#CCc1cccc(C(F)(F)F)c1", "Potency": "45.8 µM (active)"}
{"smiles": "CN(C)C(=O)Oc1ccc[n+](C)c1", "activity change, negative = cytotoxicity": "16.1% [at 30.3 µM] (inactive)"}
{"smiles": "Cc1ccc(-c2ccccc2C#N)cc1", "activity change, negative = cytotoxicity": "1.32% [at 30.3 µM] (inactive)"}
{"smiles": "Oc1ccc(Sc2ccc(O)cc2)cc1", "activity change, negative = cytotoxicity": "-3.8% (inactive)"}
{"smiles": "O=C(Nc1ccc(Cl)cc1)Nc1ccc(Cl)c(Cl)c1", "Potency": "inactive"}
{"smiles": "C=C1C[C@H]2[C@@H]3C=C(C)C4=CC(=O)CC[C@]4(C)[C@H]3CC[C@]2(C)[C@@]1(OC(C)=O)C(C)=O", "Potency": "inactive"}
{"smiles": "CCOC(C)(C)C", "activity change, negative = cytotoxicity": "0.818% (inactive)"}
{"smiles": "O=C1CCCCC1", "Potency": "inactive"}
